# FLuc counter = qHTS profiling assay for firefly luciferase inhibitor/activator using purifed enzyme and Km concentrations of substrates (counterscreen for miR-21 project); Luciferin 4-monooxygenase (Photinus pyralis), P08659; purified FLuc, Km substrates, luminescence inhibition; Potency, µM (series often up to 57.5 µM), for the others: at the highest dose activity change, negative = inhibition, usual class: inhibitors; 360,000 tested, 6.9% active; AID 588342, 2011;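 note: plate controls were vehicle for no effect and reference inhibitor for full effect; nearly all actives have a fitted effect of over 55% in size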
# Target sequence (P08659 whole entry, looked up): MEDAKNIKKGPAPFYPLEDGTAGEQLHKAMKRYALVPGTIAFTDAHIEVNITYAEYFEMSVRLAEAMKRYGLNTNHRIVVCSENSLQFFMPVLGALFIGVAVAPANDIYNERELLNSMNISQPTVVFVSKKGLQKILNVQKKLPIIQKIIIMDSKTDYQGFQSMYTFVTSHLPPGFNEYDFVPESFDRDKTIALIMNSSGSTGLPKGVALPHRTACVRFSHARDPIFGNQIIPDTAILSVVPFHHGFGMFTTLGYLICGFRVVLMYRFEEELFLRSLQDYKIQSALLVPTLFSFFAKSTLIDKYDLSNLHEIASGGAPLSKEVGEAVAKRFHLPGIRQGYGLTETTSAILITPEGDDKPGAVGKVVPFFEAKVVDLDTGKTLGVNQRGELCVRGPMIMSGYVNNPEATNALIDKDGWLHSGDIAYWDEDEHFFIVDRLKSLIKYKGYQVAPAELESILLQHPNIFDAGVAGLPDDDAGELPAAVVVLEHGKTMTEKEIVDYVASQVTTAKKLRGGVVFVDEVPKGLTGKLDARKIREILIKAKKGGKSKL
#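 Purified P. pyralis luciferase (10nM final) with 10uM D-luciferin and 10uM ATP (Km levels) in 50mM Tris acetate pH 7.5, 10mM Mg acetate, 0.01% Tween-20, 0.05% BSA; qHTS 6-point titration, ~60 µM downward; luminescence read.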
# ELG1 repair inh = qHTS screen for small molecules that inhibit ELG1-dependent DNA repair in human embryonic kidney (HEK293T) cells expressing luciferase-tagged ELG1; HEK293T ELG1-luciferase reporter, luminescence, 16 h; DNA damage induced by 5-fluorouridine; Potency, µM (titrated, usually from 46.1 µM), without a hit: top-dose activity change, negative = inhibition, actives largely listed as inhibitors; 330,000 tested, 2.3% active; AID 504467, 2011; note: % is set by controls: 0 for no effect and ±100 for the full control effect; nearly all actives have a fitted effect of over 55% in size
#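 HEK293T cells expressing luciferase-tagged ELG1 (2,000/well) received 5-Fluorouridine plus compound or DMSO for 16 hr at 37 °C. Luciferase was read by ONE-Glo luminescence after 30 min at room temperature.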
# SMN2 splice up = qHTS Assay for Enhancers of SMN2 Splice Variant Expression | Potency, µM (highest dose often 46.1 µM), without a hit: at the top dose activity change, positive = activation, actives largely listed as activators | HEK293 SMN2-luciferase splicing reporter, luminescence, 30-36 h | AID 1458, 2008 | 210,000 tested, 2.8% active; note: % of control where 0% means no effect; nearly all actives have a fitted effect of over 55% in size
#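 HEK293 cells carry an SMN2 minigene-luciferase reporter in which exon 7 inclusion puts luciferase in frame. Cells were seeded at 2000 cells/well, attached for 10-12 hours, then exposed to compounds for 30-36 hours at 37C before ONE-Glo luminescence.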
# Rab9 promoter act = qHTS Assay for Rab9 Promoter Activators. Huh7 Rab9 promoter-luciferase reporter, luminescence, 24 h. Potency, µM (titrated, usually from 9.22 µM), for the others: top-dose activation, negative = inhibition, actives largely listed as activators. 320,000 tested, 2.8% active. AID 485297, 2010; note: % of control where 0% means no effect; nearly all actives have a fitted effect of over 60% in size
#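 Huh7 cells stably carrying a Rab9 promoter-luciferase reporter, 1500 cells per well in OP-MEM I with 10% FBS, treated with compound 24 hours at 37C. Luciferase activity read by luminescence after 10 minutes with Amplite reagent.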
# ELG1 genotox = qHTS screen for small molecules that induce genotoxicity in human embryonic kidney (HEK293T) cells expressing luciferase-tagged ELG1; HEK293T ELG1-luciferase reporter, luminescence, 16 h; Potency, µM (top dose mostly 46 µM), for inactives: at the highest dose activity change, positive = activation, actives largely listed as activators; 330,000 tested, 1.3% active; note: % of control where 0% means no effect; nearly all actives have a fitted effect of over 60% in size
#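 After overnight (16 hr) compound treatment at 37 °C, ELG1-luciferase HEK293T cells were lysed with ONE-Glo; luminescence quantified 30 min later at room temperature.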
# NPC1 prom act = qHTS Assay for NPC1 Promoter Activators; Huh7 NPC1 promoter luciferase reporter, 24 h; Potency, µM (highest dose often 9.22 µM), without a hit: top-dose activation, actives largely listed as activators; 320,000 tested, 2.4% active; AID 485313, 2010; note: % of control where 0% means no effect; nearly all actives have a fitted effect of over 60% in size
#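 Luminescence read-out of NPC1 promoter-driven luciferase in stably transfected Huh7 cells; compounds delivered in DMSO and left 24 h at 37C, 5% CO2, qHTS titration format.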
# The depositor's hits bear a star; ? = inconclusive; nt = no result shown; [ ] = dose if it differs, or a comment. The list is not random: actives were taken first. Their share in the collection is about 9.2%. Calls come from the whole dose curve; as a rule, active = well fitted curve in the direction sought with a large enough effect; inconclusive = small, poorly fitted or top-dose-only effect, or another doubt; inactive = no such curve, though single readings can be large; an effect the other way counts as inactive or inconclusive. Potency is the fitted concentration of half-maximal effect.
SMILES,FLuc counter,ELG1 repair inh,SMN2 splice up,Rab9 promoter act,ELG1 genotox,NPC1 prom act
Cc1nn(C)cc1/C=C/C(=O)c1cccs1,5.36µM*,?,?,?,18.4µM*,?
COC1CCN(Cc2cn(Cc3ccccc3)nc2-c2cc3ccccc3o2)CC1,-2.4%,20.6µM*,nt,1.8%,-5.3%,-0.4%
Cc1cc(N)n2ncc(-c3ccc(F)cc3)c2n1,10.7µM*,?,?,3.16µM*,16.4µM*,?
c1ccc(C2=NNC(=NC3CC3)SC2)cc1,1.35µM*,?,2.51µM*,0.112µM*,?,?
CCn1c(=S)sc2c(=O)n(CC(=O)Nc3cccc(OC)c3)c(C)nc21,-1.0%,4.2%,nt,-2.7%,-0.2%,0.0%
c1ccc(-c2nc(NCc3ccco3)c3ccccc3n2)nc1,-1.8%,7.31µM*,-9.8%,2.6%,-9.5%,-0.5%
CCCCn1c(N)c(N(CCOC)C(=O)COC(=O)COc2cc(C)c(Cl)cc2C(C)C)c(=O)[nH]c1=O,-1.0%,12.8%,nt,-8.0%,1.2%,-0.2%
CCN(CC)c1ccc(C=Nc2ccccc2C)c(O)c1,1.35µM*,9.7%,26.8%,?,5.0%,?
O=C(/C=C/c1ccc2c(c1)OCCO2)c1ccccc1,0.477µM*,?,nt,1µM*,?,2.82µM*
Cc1ccccc1C(=O)N1CCN(c2ccc(NC(=O)c3ccc4c(c3)OCO4)cc2)CC1,2.3%,5.8µM*,nt,-11.3%,-19.6%,-6.0%
COc1ccc(/C=C2\SC(=S)N(CCC(=O)Nc3cccc(O)c3)C2=O)cc1OC,?,2.3%,nt,-1.8%,10.0%,-6.0%
COc1ccc(NC(=O)c2ccccc2)cc1,?,?,nt,1.78µM*,?,3.55µM*
CC(=O)Nc1ccc(NC(=O)C/C(C)=N/NC(N)=S)cc1,-3.4%,-4.6%,8.8%,-2.5%,-4.6%,-4.9%
COc1ccccc1C(=O)NCC(=O)Nc1ccc2c(c1)CCC2,12µM*,?,nt,26.5%,?,?
CS(=O)(=O)c1ccccc1C(=O)Nc1nc2ccccc2[nH]1,-2.6%,6.4%,nt,2.0%,0.8%,-3.9%
COc1cc(/C=C/C(=O)OCC(=O)N2CCN(S(=O)(=O)c3ccc(C)cc3C)CC2)ccc1O,-0.4%,20.6µM*,4.8%,-2.6%,-5.1%,-0.6%
Cc1ccc(-c2cc(C(=O)N3CCCc4ccccc43)c3ccccc3n2)cc1,3.38µM*,?,-17.5%,0.5%,?,9.0%
NC(=O)c1ccc(-n2nnnc2SCc2ccccc2)cc1,-1.8%,0.2%,-18.2%,-0.7%,18.8%,-2.4%
Cc1[nH]nc2ncc(C(=O)c3cc(F)ccc3O)cc12,-1.1%,18.4µM*,-3.4%,-2.9%,-8.5%,6.8%
CCN1C(=O)/C(=C/N2CCc3ccccc3C2)SC1=S,23.9µM*,?,nt,?,10.0%,?
Cc1ccc(S(=O)(=O)Cc2ccc(C(=O)N3CCN(c4ccccn4)CC3)o2)cc1,-0.1%,?,5.6%,-2.2%,-10.9%,-1.4%
CCN(CC)c1ccc(/C=N/N2CCOCC2)cc1,8.49µM*,?,22.4µM*,3.16µM*,7.31µM*,3.55µM*
COc1ccc(C(=O)Cn2cnc3ccccc3c2=O)cc1,13.5µM*,?,nt,3.16µM*,?,?
COc1cccc(-c2nc3ccc([N+](=O)[O-])cc3o2)c1,1.51µM*,?,15.8µM*,2.24µM*,?,?
CCN1C(=O)c2cccc3c(S(=O)(=O)Nc4ccccc4)ccc1c23,-4.7%,?,20µM*,-5.4%,?,-5.0%
SMILES,FLuc counter,ELG1 repair inh,SMN2 splice up,Rab9 promoter act,ELG1 genotox,NPC1 prom act
O=C(c1ccc(CS(=O)(=O)c2ccc(Br)cc2)o1)N1CCN(c2ccccn2)CC1,-2.9%,18.4µM*,-5.4%,-3.6%,-6.7%,3.5%
Cc1cccc(C)c1NC(=O)C1=C(O)c2sccc2N(C)S1(=O)=O,?,-3.4%,-11.0%,-1.1%,-5.2%,-5.0%
CN(C1=C(NC(=O)c2ccccc2)C(=O)c2ccccc2C1=O)C1CCS(=O)(=O)C1 (stereo not drawn),-6.3%,9.2µM*,-83.2%,-32.4%,-6.8%,-28.3%
CC(=O)N(C)c1ccc(N=Nc2c(C)[nH]n(C(N)=S)c2=O)cc1,2.69µM*,?,3.16µM*,0.447µM*,?,0.631µM*
O=C(NC1CCCCCC1)c1ccc(CN2CCOCC2)cc1,16.9µM*,?,?,3.55µM*,?,3.16µM*
CC(C)c1ccc(C(=O)Nc2ccc(CN3CCOCC3)cc2)cc1,10.7µM*,-9.0%,nt,-4.9%,10.2%,-2.5%
COc1ccc(CNC(=O)CCn2nc(C)c3c(C)n(-c4ccccc4)nc3c2=O)cc1OC,3.6%,nt,nt,nt,nt,nt
COc1ccc2c(c1)c1c(c(=O)n(-c3cccc(Cl)c3)c(=O)n1CC(=O)NCC1CCCO1)n2C (stereo not drawn),-0.2%,nt,nt,nt,nt,nt
Cc1ccc(NCc2nc(SCC(=O)Nc3ccccc3)n[nH]2)cc1,?,15.2%,nt,0.1%,1.1%,-5.5%
C[C@H](OP(=O)(O)O)[C@H](N)C(=O)O,nt,nt,-5.3%[9.22 µM],nt,nt,nt
Cc1cccc(C(=O)O/N=C(\N)c2ccc(Br)cc2)c1,3.01µM*,?,27.7%,0.708µM*,11.2µM*,0.562µM*
Nc1ccccc1SC1CC(=O)N(c2ccc3c(c2)OCCO3)C1=O (stereo not drawn),?,?,nt,2.24µM*,7.5%,?
O=C(Nc1cccnc1)c1cc(S(=O)(=O)N2CCCCC2)c(Cl)cc1Cl,-0.5%,-0.3%,nt,-1.6%,-3.1%,-6.2%
O=C(Nc1cccc(NC(=O)c2ccc(-c3ccc(Br)cc3)o2)c1)c1ccco1,2.69µM*,9.2µM*,17.1%,19.2%,-7.1%,18.7%
CCCCN(C)CCCNC(=O)C1CCC(CNS(=O)(=O)c2c(C)cc(C)cc2C)CC1 (stereo not drawn),0.4%,11.1%,nt,0.0%,-4.7%,-0.2%
NCCc1nnc(SCC(=O)c2ccc(Cl)cc2)o1,0.3%,?,nt,-2.3%,-1.5%,-2.1%
CCOC(=O)c1c(N)sc(C(=O)Nc2ccccc2F)c1C,1.9µM*,?,8.91µM*,0.398µM*,?,2.51µM*
CCOc1ccc(NC(=S)N(CCN2CCOCC2)Cc2cc3cc4c(cc3[nH]c2=O)OCCO4)cc1,-0.4%,?,nt,-7.9%,-3.3%,-1.9%
CC(=O)c1cccc(-n2nnnc2SCC(=O)Nc2cccc(NC(=O)c3ccco3)c2)c1,?,18.4µM*,-5.2%,13.1%,-11.4%,11.8%
CC(C)(C)c1ccc(C(=O)CS(=O)(=O)c2ccccc2)cc1,2.13µM*,?,3.3%,0.891µM*,?,1.41µM*
CCN1C(=O)c2cccc3c(S(=O)(=O)Nc4nc(C)cs4)ccc1c23,1.3%,?,12.6µM*,-2.1%,?,-1.4%

# Source: PubChem (National Center for Advancing Translational Sciences (NCATS))
